Results reported in PubChem BioAssay AID602162 (NMMLSC, 2011).
Out of some 360,000 compounds screened, about 690 (0.19%) were called active. This is one part of a sample in which actives are shown more often than they occur.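 How the source made its calls: active means fluorescence ratio to DMSO below 75%, the collection mean minus 3 SD; inconclusive means too few cells collected in the well; inactive means the rest.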

Target: ATP-binding cassette sub-family B member 6 (Homo sapiens) (UniProt Q9NP58)
Sequence (Q9NP58 whole entry, looked up): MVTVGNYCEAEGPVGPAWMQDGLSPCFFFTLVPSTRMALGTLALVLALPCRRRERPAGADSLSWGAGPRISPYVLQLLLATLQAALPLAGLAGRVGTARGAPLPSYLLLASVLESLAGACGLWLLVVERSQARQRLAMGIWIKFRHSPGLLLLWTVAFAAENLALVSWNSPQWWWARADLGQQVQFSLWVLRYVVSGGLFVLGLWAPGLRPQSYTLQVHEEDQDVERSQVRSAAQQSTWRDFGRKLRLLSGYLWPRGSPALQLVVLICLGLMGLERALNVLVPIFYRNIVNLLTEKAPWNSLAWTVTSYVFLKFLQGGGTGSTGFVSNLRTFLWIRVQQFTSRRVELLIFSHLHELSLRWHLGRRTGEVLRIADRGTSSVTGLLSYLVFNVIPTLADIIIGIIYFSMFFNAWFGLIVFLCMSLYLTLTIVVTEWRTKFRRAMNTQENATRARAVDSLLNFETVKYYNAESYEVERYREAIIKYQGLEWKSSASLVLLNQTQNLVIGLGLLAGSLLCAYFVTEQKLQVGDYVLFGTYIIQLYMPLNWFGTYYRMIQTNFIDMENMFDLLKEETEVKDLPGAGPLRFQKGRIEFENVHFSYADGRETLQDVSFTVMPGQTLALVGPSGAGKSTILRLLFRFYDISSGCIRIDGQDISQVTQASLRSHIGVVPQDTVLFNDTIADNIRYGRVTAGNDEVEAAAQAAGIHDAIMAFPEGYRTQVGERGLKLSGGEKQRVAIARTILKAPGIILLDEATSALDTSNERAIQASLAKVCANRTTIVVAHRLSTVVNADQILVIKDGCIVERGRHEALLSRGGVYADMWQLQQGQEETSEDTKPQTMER
Experiment: ABCB6 transporter inhibitors, primary screen, K562-ABCB6 cells, flow cytometry, MLPCN library (AID 602162);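 further: signal is porphyrin accumulated inside mitochondria; 100% equals median channel fluorescence of DMSO control wells; lower ratio means ABCB6 inhibition with less porphyrin fluorescence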
Conditions: K562-ABCB6 porphyrin accumulation, 1 h, at 10 µM, active compounds read low

Row | Compound | fluorescence ratio to DMSO
1 | CCCOc1cccc(C(=O)Nc2ccccc2C(=O)N2CCN(C)CC2)c1 | 99% (inactive)
2 | C=CCn1c(SCC(=O)NCc2ccccc2)nnc1-c1cc(Br)ccc1O | 53% (active)
3 | O=C(CSc1nnc(Nc2ccccc2F)s1)NC1CCCC1 | 101% (inactive)
4 | O=C(CSc1nnc(SCc2ccc(Cl)cc2)s1)N/N=C/c1ccccc1Cl | 115% (inactive)
5 | O=C1C=C(c2cccc(Br)c2)C[C@@H](c2ccc(F)cc2)C1 | 101% (inactive)
6 | COc1ccc(CCNS(=O)(=O)c2ccc(Cl)s2)cc1OC | 88% (inactive)
7 | O=C(Nn1cnc2ccccc2c1=O)c1ccc([N+](=O)[O-])cc1Cl | 98% (inactive)
8 | Cc1ccc2c(C)c(C(=O)N(C)Cc3ccncn3)oc2c1C | 96% (inactive)
9 | COc1ccc(C(=O)NC2CC2)cc1OC1CCN(C/C=C/c2ccccc2)CC1 | 95% (inactive)
10 | O=C(Cc1cccs1)NCc1cccc(C(F)(F)F)c1 | 68% (active)
11 | CC(C)C(=O)N1CCN(c2nc(-c3ccccc3)c3c(c2C#N)CC(C)(C)OC3)CC1 | 111% (inactive)
12 | CC(C)[C@H](NC(=O)Nc1ccc(S(N)(=O)=O)cc1)C(=O)O | 107% (inactive)
13 | CS(=O)(=O)N(CC(=O)N1CCc2ccccc2C1)c1ccc(Br)cc1 | 95% (inactive)
14 | O=C(COc1nsnc1N1CCOCC1)Nc1ccccc1Cl | 95% (inactive)
15 | CCC(=O)N1CCCC1(C)C(=O)Nc1ccc2c(c1)CCN2C(C)=O (configuration not stated) | 72% (active)
16 | Cc1ccc(Cl)cc1N1CCN(C(=O)c2cccc3c(=O)c(C)c(-c4ccccc4)oc23)CC1 | 73% (active)
17 | O=C(CS(=O)(=O)Cc1ccccc1)Nc1cccnc1 | 93% (inactive)
18 | Cc1cccc(N2CCN(C(=O)c3cnn4c(C(F)F)cc(-c5ccccc5)nc34)CC2)c1C | 97% (inactive)
19 | CC(=O)N1CCc2cc(S(=O)(=O)NC3CCCCC3)ccc21 | 97% (inactive)
20 | Cc1ccn(-c2cccc(-n3ccc(C)n3)n2)n1 | 104% (inactive)
21 | Cc1cc(Cl)ccc1OCCCC(=O)NCc1ccccn1 | 89% (inactive)
22 | O=C(Nc1cc(=O)[nH]c2ncnn12)c1ccccc1Cl | 101% (inactive)
23 | CCOC(=O)c1cc(-c2sc(NC(=O)c3ccccc3)nc2C)n(-c2ccc(Br)cc2)n1 | 90% (inactive)

Row | Compound | fluorescence ratio to DMSO
24 | COc1cc2[nH]c(=S)n(Cc3ccc(F)cc3)c(=O)c2cc1OC | 72% (active)
25 | CCOC(=O)Cc1csc(NC(=O)CN(C)S(=O)(=O)c2ccc3c(c2)CCC(=O)N3)n1 | 98% (inactive)
26 | Cc1cccc(C)c1NC(=O)Nc1ccccc1-n1ccnc1 | 96% (inactive)
27 | Fc1ccccc1OCCSc1nc2ccccc2o1 | 89% (inactive)
28 | COc1cc2[nH]c(=S)n(Cc3ccc(C)o3)c(=O)c2cc1OC | 100% (inactive)
29 | CCC(=O)Nc1cccc(NC(=O)CSc2nnc(-c3ccc(NS(C)(=O)=O)cc3)n2C)c1 | 103% (inactive)
30 | Cc1nn(-c2ccccc2)c(C)c1C(=O)OCC(=O)NC(=O)NC1CCCCC1 | 74% (active)
31 | CCCOP(=O)(c1ccc(N(C)C)cc1)C(O)c1cc(OC)c(OC)c(OC)c1 (configuration not stated) | 94% (inactive)
32 | COc1ccc(C(=O)OCC(=O)c2ccc(Cl)s2)c(OC)c1OC | 101% (inactive)
33 | CC1CCN(C(=O)CSc2nnc(-c3ccco3)n2N)CC1 | 95% (inactive)
34 | CCOc1ccc(OCC(=O)OC(C)C(=O)NC2CCCCC2C)cc1 (configuration not stated) | 99% (inactive)
35 | CN(CC(=O)Nc1ccc(F)cc1)CC(=O)Nc1ccc(Cl)c(S(=O)(=O)N2CCOCC2)c1 | 100% (inactive)
36 | CCCCN(C(=O)CSCC(=O)Nc1ccc(OC)cc1)c1c(N)n(CCC)c(=O)[nH]c1=O | 99% (inactive)
37 | COc1ccc(CNC(=O)CN2C(=O)NC3(CCCc4sccc43)C2=O)cc1 (configuration not stated) | 93% (inactive)
38 | Cc1cccc(C(=O)Nc2ccc(Oc3cnccn3)cc2)c1 | 98% (inactive)
39 | O=S(=O)(c1ccc(F)cc1)n1ccc(-c2cnc(-c3ccccc3)s2)n1 | 91% (inactive)
40 | COc1ccccc1C(=O)C(O)c1ccccc1OC (configuration not stated) | 73% (active)
41 | Cc1cc(C(=O)CSc2nc(N)cc(=O)[nH]2)c(C)n1-c1cccc(F)c1 | 72% (active)
42 | N#Cc1cccc(NC(=O)C2CCCN(C(=O)c3ccc(Cl)cc3)C2)c1 (configuration not stated) | 104% (inactive)
43 | CN(Cc1ccccc1)C(=O)CCC1CCN(C(=O)c2ccco2)CC1 | 90% (inactive)
44 | NC(=O)c1ncc(C(F)(F)F)cc1Oc1ccc(F)cc1 | 91% (inactive)
45 | CC(C)C(=O)NCC(c1cccs1)S(=O)(=O)c1ccc(F)cc1 (configuration not stated) | 11% (active)
46 | O=C(c1cccc(S(=O)(=O)N2CCCC2)c1)N(Cc1ccco1)C1CCS(=O)(=O)C1 (configuration not stated) | 97% (inactive)

Row | Compound | fluorescence ratio to DMSO
47 | CCC(=O)N1c2ccccc2NC2=C(C(=O)CCC2)C1c1ccco1 (configuration not stated) | 101% (inactive)
48 | Cc1ccc2nc3c(cc(C(=O)NCCc4ccccc4)c(=N)n3CC3CCCO3)c(=O)n2c1 (configuration not stated) | 66% (active)
49 | CC12CCCCC1=CC(=O)CC2 (configuration not stated) | 101% (inactive)
50 | Cc1cccc(N2CCN(C(=O)CCS(=O)(=O)c3ccc4c(c3)NC(=O)C(C)S4)CC2)c1C (configuration not stated) | 74% (active)
51 | O=C1COc2ccc(S(=O)(=O)NCCc3ccc(Cl)cc3)cc2N1 | 93% (inactive)
52 | CC1Sc2ccc(S(=O)(=O)CCC(=O)NCc3ccccc3Cl)cc2NC1=O (configuration not stated) | 93% (inactive)
53 | COc1cc(NS(=O)(=O)c2ccc(NC(=O)c3ccc(S(=O)(=O)N4CCCCC4)cc3)cc2)ncn1 | 102% (inactive)
54 | COc1cccc(N(CC(=O)N2CCc3ccccc3C2)S(C)(=O)=O)c1 | 73% (active)
55 | O=C(Nc1ccccc1Cl)/C(Cl)=C(\Cl)S(=O)c1ccccc1 (configuration not stated) | 43% (active)
56 | O=C(Nc1ccccc1C(=O)N1CCCCCC1)c1ccccc1Cl | 99% (inactive)
57 | CC1CCCC(NC(=O)c2cc(-c3ccncc3)nc3ccccc23)C1C (configuration not stated) | 96% (inactive)
58 | O=C(/C=C/c1ccccc1)Oc1coc(CSc2ncccn2)cc1=O | 104% (inactive)
59 | CC(Oc1ccccc1)C(=O)NN1Cc2ccccc2C1=N (configuration not stated) | 99% (inactive)
60 | ON=C1/C(=N\O)CC2(C/C1=N/O)OCCO2 | 103% (inactive)
61 | O=C(NCCSc1ncc(-c2ccccc2)[nH]1)c1ccco1 | 74% (active)
62 | CC(C)(C)n1cnnc1Sc1ccc([N+](=O)[O-])cn1 | 101% (inactive)
63 | O=C(OCC(=O)N1CCCCC1)c1ccc(OC(F)(F)F)cc1 | 95% (inactive)
64 | O=C1OC(Oc2ccc(Br)cc2)(c2ccccc2)c2ccccc21 (configuration not stated) | 93% (inactive)
65 | Cc1cccc(C)c1NC(=O)COC(=O)c1c(C)nn(-c2ccccc2)c1C | 100% (inactive)
66 | COC(=O)Cc1nc2c(N)nc(N)nc2[nH]c1=O | 97% (inactive)
67 | CCCn1c(N)c(C(=O)CSc2nnc(-c3cccnc3)n2-c2ccc(C)cc2C)c(=O)[nH]c1=O | 101% (inactive)
68 | C=CCn1c(CNS(=O)(=O)c2ccc(Br)cc2)nnc1SC | 96% (inactive)
69 | Cn1c(=O)c2cc(NC(=O)NCCc3cccs3)ccc2n1Cc1cccc(C(F)(F)F)c1 | 100% (inactive)

Row | Compound | fluorescence ratio to DMSO
70 | COc1ccc(CCNS(=O)(=O)c2ccc(F)cc2)cc1OC | 62% (active)
71 | COc1ccc(-c2c(NC(=O)c3ccco3)oc3ccc(Cl)cc3c2=O)cc1 | 97% (inactive)
72 | Cc1sc2ncn(CC(=O)NCCCC(=O)N(C)Cc3ccccc3)c(=O)c2c1C | 97% (inactive)
73 | CCCOc1ccc(C(=O)C(CCC(CNCC)C(=O)c2ccc(OCCC)cc2)CNCC)cc1 (configuration not stated) | 94% (inactive)
74 | O=C(COC(=O)c1cccc(Cl)c1Cl)NC1CCCCCC1 | 93% (inactive)
75 | CSC1=NN(c2ccccc2)CN(c2ccccc2)N1C | 98% (inactive)
76 | Cc1ccc(C(=O)Nc2ccccc2-c2ccccc2)cc1S(=O)(=O)Nc1ccccc1 | 99% (inactive)
77 | Cc1ccc(CN(C(=O)c2sc3ccccc3c2Cl)C2CCS(=O)(=O)C2)cc1 (configuration not stated) | 95% (inactive)
78 | C=CCc1cccc(/C=N/NC(=O)COc2ccc(-n3cnnn3)cc2)c1O | 93% (inactive)
79 | COc1cccc(NC(=O)CS(=O)(=O)c2cn(CC(=O)N3CCOCC3)c3ccccc23)c1 | 97% (inactive)
80 | CC1(C)O[C@@H]2[C@H](O1)[C@@H](COS(=O)(=O)O)O[C@H]2n1cnc2c(=O)[nH]cnc21 | 98% (inactive)
81 | Cc1ccc2[nH]c3c(=O)n(CC(=O)NCCc4ccc(Cl)cc4)ncc3c2c1 | 96% (inactive)
82 | CN(CC(=O)NC(=O)Nc1ccccc1F)Cc1ccccc1 | 97% (inactive)
83 | O=C(CSc1nncs1)NC1CCCc2ccccc21 (configuration not stated) | 104% (inactive)
84 | O=C(NCc1cccs1)C(=O)NCC1OCCCN1S(=O)(=O)c1ccc(F)cc1 (configuration not stated) | 103% (inactive)
85 | Cc1ccc(S(=O)(=O)N(CC(=O)N2CCc3ccccc3C2)c2cccc(Cl)c2)cc1 | 90% (inactive)
86 | O=S(=O)(NCCS(=O)(=O)N1CCN(c2ccccc2)CC1)c1ccc(F)cc1 | 95% (inactive)
87 | CCOc1ccc(S(=O)(=O)NCCC(=O)N2CCCCCCC2)cc1 | 98% (inactive)
88 | CC(CC(=O)Nc1ccccc1)n1ccnc1 (configuration not stated) | 96% (inactive)
89 | O=C(O)c1ccn(COc2ccc(Br)cc2)n1 | 95% (inactive)
90 | COc1ccccc1S(=O)(=O)NCc1ccc(C(=O)N(C)Cc2ccc(F)cc2)cc1 | 92% (inactive)
91 | O=C(CSc1nnc(C2CC2)n1Cc1ccccc1)Nc1cccnc1Cl | 85% (inactive)
92 | CCOC(=O)C1CCCN(C(=O)COc2ccc(N(C)S(=O)(=O)c3ccc(C)cc3)cc2)C1 (configuration not stated) | 98% (inactive)
